Assay outcomes deposited in PubChem by National Center for Advancing Translational Sciences (NCATS).
Shown are actives, neighbours in structure and some others; about 19% of the full set was active somewhere.
KB-V1 MDR tox: kills drug-selected multidrug resistant KB-V1 cells. KB-V1 MDR cells viability, CellTiter-Glo, 72 h. Potency, µM (titrated, usually from 46.1 µM), hits mostly cytotoxic. 400,000 tested, 3.4% active; also: nearly all actives have a fitted effect of over 60% in size
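Readout: CellTiter-Glo luminescence, 10 min after addition. Cells: KB-V1 MDR subline, 72 h at 37 degrees C with compound. Analysis: corrected, normalized data fitted to concentration-effect curves.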
TDP1 cell noCPT: qHTS for Inhibitors of human tyrosyl-DNA phosphodiesterase 1 (TDP1): qHTS in cells in absence of CPT; AID 686978, 2013; DT40 Tdp1-/- hTDP1 cells, no CPT, ATP luminescence, 48 h; Potency, µM (titrated, usually from 46.2 µM), for the others: at the highest dose activity change, negative = growth inhibition, hits mostly inhibitors; 420,000 tested, 15% active; also: nearly all actives have a fitted effect of over 55% in size
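DT40 Tdp1-/-;hTDP1 cells, no CPT (DMSO vehicle only), 400 cells/well; compounds pin-transferred; ≥48 hr, 37 °C; CellTiter-Glo 30 min RT dark, luminescence read.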
HT1080-NT tox: kills 2HG-producing HT-1080-NT fibrosarcoma cells | Potency, µM (titrated, usually from 46.1 µM), without a hit: at the top dose activity, negative = less viability, actives largely listed as cytotoxic | HT-1080-NT fibrosarcoma viability, CellTiter-Glo ATP luminescence, 48 h | AID 686970 | 360,000 tested, 1.6% active;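 also: NT is the 2HG producing partner of a matched IDH1 knockdown line; 0% = DMSO-treated cells and -100% = media-only wells without cells; nearly all actives have a fitted effect of over 55% in size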
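HT-1080-NT fibrosarcoma cells (2HG-overproducing), 750 cells/well in RPMI with 5% FBS, dosed after 2 h and incubated 48 h at 37C. CellTiter-Glo luminescence normalized to DMSO and no-cell wells; concentration-response curves fitted and classed.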
KB-3-1 cytotox: kills parental KB-3-1 adenocarcinoma cells; 400,000 tested, 1.4% active; KB-3-1 viability, CellTiter-Glo ATP luminescence, 72 h; Potency, µM (series often up to 46.1 µM), most hits filed as cytotoxic; also: nearly all actives have a fitted effect of over 60% in size
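Screening of KB-3-1 cells (DMEM, 10% FBS, phenol-red free) ran from lowest to highest compound concentration; after 72 h at 37 °C viability was read luminescently and curves fitted.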
HT1080 IDH1KD tx: toxicity to HT-1080 IDH1 knockdown cells (counter line) | HT-1080 IDH1 knockdown viability, ATP luminescence, 48 h | 360,000 tested, 2% active | Potency, µM (top dose mostly 46.1 µM), inactives show top-dose activity, negative = toxicity, usual class: cytotoxic;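 also: 0% = DMSO wells and -100% = cell-free medium wells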
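Luminescent ATP read-out (CellTiter-Glo, 10 min at room temperature) after 48 h compound exposure at 37 °C gave viability of IDH1-knockdown HT-1080 cells. Activity was normalised to DMSO and cell-free wells, then fitted as concentration-response curves.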
DT40 TDP1 CPT: growth inhibition of DT40 Tdp1-/-;hTDP1 cells with camptothecin (screen for TDP1 inhibitors); AID 686979; chicken DT40 Tdp1-/-;hTDP1 cells + 20 nM CPT, ATP luminescence, 48 h; 420,000 tested, 12% active; Potency, µM (top dose mostly 46.2 µM), for the others: top-dose activity change, negative = growth inhibition, actives largely listed as inhibitors; also: nearly all actives have a fitted effect of over 55% in size
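Chicken DT40 Tdp1-/- cells stably complemented with human TDP1 were seeded at 400 cells/well in medium containing 20 nM camptothecin, exposed to pin-transferred compounds, and grown at 37 °C for at least 48 hr. Viability was read as ATP luminescence.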
* hit, by the source's call; i = inactive; u = inconclusive; x = not tested or not shown; [ ] = another dose, or the depositor's remark. Calls follow the shape of the dose curve; as a rule, active = well fitted curve in the direction sought with a large enough effect; inconclusive = small, poorly fitted or top-dose-only effect, or another doubt; inactive = no such curve, though single readings can be large; an effect the other way counts as inactive or inconclusive. Unless noted, % is scaled to controls: 0 for no effect and ±100 for the full control effect; potency is read from the fitted curve at half-maximal effect.

SMILES	KB-V1 MDR tox	TDP1 cell noCPT	HT1080-NT tox	KB-3-1 cytotox	HT1080 IDH1KD tx	DT40 TDP1 CPT
CNC(CC(=O)c1ccc([N+](=O)[O-])cc1)C(Cl)(Cl)Cl (stereo not given)	i	2.6µM*	u	u	u	2.3µM*
O=C(NCCc1c[nH]c2ccccc12)/C(=C/c1ccco1)NC(=O)c1ccco1	i	-9%	14%	i	10%	0%
O=C(Nc1ccc(S(=O)(=O)Nc2ncccn2)cc1)c1cccc(S(=O)(=O)N2CCCC2)c1	i	-3%	23%	i	0%	-19%
CCCCCC1(C(=O)OCC)CC(CSC(=N)N)OC1=O (stereo not given)	i	16µM*	1%	u	2%	21µM*
CN(C)CCCNc1nc2cc(-c3ccc(F)cc3)sc2c(=O)n1C	i	18µM*	u	i	16µM*	18µM*
CCOc1ccc(OCCCC(=O)ON=C(N)c2ccccc2C)cc1	i	-18%	-1%	i	1%	-4%
Cc1ccccc1OCC(=O)Nc1ccc(C(=O)OCc2cc(=O)n3ccsc3n2)cc1	u	-13%	x	i	x	u
O=C(CN(c1cccc(C(F)(F)F)c1)S(=O)(=O)c1ccc(Cl)c([N+](=O)[O-])c1)NCc1ccccc1Cl	i	16µM*	-20%	i	3%	16µM*
Cc1ccc(CC(=O)Nc2ccc3c(c2)N(C)C(=O)c2ccccc2S3)cc1	18µM*	u	x	i	x	u
O=c1[nH]c(Cc2ccccc2)nc2c1oc1ccccc12	i	u	10%[9.24 µM]	i	-2%	6.5µM*
COc1ccc(NC(C)=O)cc1CNC(=O)COc1c(C)c(C)cc(C)c1C	i	u	-1%	i	-9%	u
O=C1OC(CN(Cc2ccccc2)Cc2ccccc2)CN1N=Cc1ccc([N+](=O)[O-])o1 (stereo not given)	i	9.2µM*	-2%	i	-8%	16µM*
COC(=O)c1ccc(C(=O)NN)cc1	i	0%	1%	i	6%	1%
Cc1cc(C)c2nc(C(F)(F)F)nc(NCCCN3CCOCC3)c2c1	3.7µM*	u	18µM*	u	16µM*	u
CCn1c2ccccc2c2cc(NC(=O)c3ccco3)ccc21	u	u	u	i	u	u
COc1cc(C2C(C#N)=C(N)Oc3c2ccc2ccccc32)ccc1OCC(=O)Nc1ccccc1C (stereo not given)	u	26µM*	-11%	u	-8%	21µM*
Cc1ccc(C(=O)c2oc3ccccc3c2NC(=O)COc2ccc(C(C)(C)C)cc2)cc1	i	-6%	x	i	x	10%
CN(C(=O)c1cccc(NC(=O)Cc2ccc(NC(=O)C3CCCN(C(=O)CCc4ccccc4)C3)cc2)c1)C1CCCCC1 (stereo not given)	i	16µM*	-21%	u	-26%	u
CCOC(=O)C1(C)CCN1C(=O)COc1ccc(C(C)(C)C)cc1 (stereo not given)	i	21µM*	0%	i	-12%	21µM*
CC1(C)CC2CC(C)(CN2S(=O)(=O)c2cccc(C(N)=O)c2)C1 (stereo not given)	i	u	-1%	i	-12%	-30%
COc1ccc(CC(N)c2csc(NC(=O)c3ccc(OC)cc3)n2)cc1 (stereo not given)	i	21µM*	u	i	-22%	16µM*
Cc1ccc2c(CN(C)Cc3cccc(Cl)c3)cc(=O)oc2c1C	u	29µM*	-27%	u	u	u
COc1ccccc1N1CCN(C(=O)c2cc3c(=O)n(C)c4ccccc4c3n2C)CC1	i	23µM*	1%	i	0%	23µM*
Nc1nc2c(ncn2C2OC(CO)CC2O)c(=O)[nH]1 (stereo not given)	x	1.5µM*	x	x	x	0.92µM*
Cc1ccc(S(=O)(=O)N2[C@@H](c3ccccc3)C(C(=O)O)=CC[C@H]2c2ccc(Cl)c(Cl)c2)cc1	i	-6%	-6%	i	-3%	-16%
SMILES	KB-V1 MDR tox	TDP1 cell noCPT	HT1080-NT tox	KB-3-1 cytotox	HT1080 IDH1KD tx	DT40 TDP1 CPT
COc1cccc(-n2c(SCC(=O)Nc3ccc4c(c3)OCO4)nc3c([nH]c4ccccc43)c2=O)c1	i	-29%	x	i	x	-22%
CC(C)Oc1cccc(C(=O)C2CCCN(C(=O)c3cncs3)C2)c1 (stereo not given)	i	-19%	0%	i	-2%	u
COc1cc(/C=C2\COC/C(=C\c3cc(OC)c(OC)c(OC)c3)C2=O)cc(OC)c1OC	u	0.58µM*	u	u	0.52µM*	1.2µM*
O=C(COC(=O)CCC(=O)c1ccc(F)cc1)NCc1ccccc1Cl	i	-8%	0%	i	13%	6%
CCOc1ccccc1C(=O)NC(C(=O)N(C)Cc1ccc2c(c1)OCO2)C(C)C (stereo not given)	u	u	7%	i	6%	18µM*
CCCn1c(=O)c(C(=O)NNS(=O)(=O)c2ccc(Cl)cc2)c(O)c2ccccc21	u	-1%	2%	i	1%	-16%
Cc1noc2ncnc(N3CCN(c4ccccc4F)CC3)c12	i	23µM*	x	i	x	21µM*
CN(C)c1ccc(-c2cc(-n3ccnc3)ncn2)cc1	x	u	x	x	x	-5%
CC(CCc1ccccc1)NC(=O)CSc1n[nH]c(-c2ccccc2)n1 (stereo not given)	u	21µM*	x	i	x	15µM*
CCSc1nnc(C(C)NC(=O)c2ccc(OC)cc2)n1C (stereo not given)	x	-13%	x	x	x	9%[9.04 µM]
COC(=O)[C@]12C(=O)C(C)=C(O)[C@@]1(C)C(C)=CC1[C@@]34CC[C@@H](OC(C)=O)C(C)(C)C3C(C[C@]12C)OC4=O (stereo not given in full)	i	-8%	-5%	i	7%	1%
Cc1cc2nccc(/C=C/c3ccc(N(C)C)cc3)c2cc1C	i	u	x	i	x	u
Cc1ccc(NC(=O)Cn2c(=O)c3cc(Cl)ccc3n3nncc23)cc1	u	-26%	x	i	x	-2%
COC(=O)N1CCC2(CCCN(C(=O)Nc3cccc(C#N)c3)C2)CC1	x	-9%	x	x	x	1%
Cc1ccc2c(c1)c1c3n2CCN(C(=O)C2CC2)C3CCC1 (stereo not given)	i	u	-2%	i	8%	u
Cc1cccc(S(=O)(=O)Nc2ccc(-c3nc4ccc(C)cc4s3)cc2)c1	i	29µM*	-28%	i	-29%	u
